Active and inactive are the calls of the source.

Assay [1] is described as follows: E. coli DRC41 culture turbidity changes, primary screen, E. coli filamentation inducer project, strain DRC41, OD650, 48 h (AID 1152).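 Also: E. coli MC1000 strain DRC41 lacking acrAB efflux pump and sulA.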 Particulars: E. coli DRC41 (acrAB sulA), higher = more signal, called active from +8 up or from −8 down.
A short description of assay [2]: small-molecule binders of probe aLefty1, primary screen, biochemical, small-molecule microarray, 635/667 nm fluorescence (AID 1153).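 Also: score merges spot fluorescence with signal-to-noise ratio from the scanned slide images.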 The conditions noted are these: higher = more signal.
A short description of assay [3]: PSAC antagonists in infected red cells, primary screen, cell-based, P. falciparum Indochina, OD700, 1 h (AID 1154). Particulars: P. falciparum Indochina infected RBC osmotic lysis, higher = more signal, called active from +8 up or from −8 down.
Assay [4] in a line: PSAC antagonists in infected red cells, primary screen, cell-based, P. falciparum Indochina, OD700, 2 h (AID 1155).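 Also: lysis reports solute entry through the parasite surface anion channel PSAC; channel blockers reduce lysis of infected cells.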 Particulars: P. falciparum Indochina infected erythrocytes, osmotic lysis OD700; higher = more signal, called active from +8 up or from −8 down.
The nature of assay [5]: osmotic lysis modulators in infected erythrocytes, primary screen, PSAC antagonist project, cell-based, P. falciparum Indochina, OD700, 3 h (AID 1156). The conditions noted are these: higher = more signal, called active from +8 up or from −8 down.
The nature of assay [6]: PSAC antagonists in infected red cells, primary screen, cell-based, P. falciparum Indochina, OD700, 18 h (AID 1157). The conditions noted are these: P. falciparum Indochina infected erythrocytes, osmotic lysis OD700, 18 h; higher = more signal, called active from +8 up or from −8 down.
Assay [7] can be described thus: modulators of S6 phosphorylation in cells, primary screen, cell-based, A549, cytoblot, luminescence, serum-stimulated (AID 1158).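 Also: serum-stimulated A549 lung adenocarcinoma cells; signal is phosphorylated S6 detected by cytoblot immunostaining with HRP secondary.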 Particulars: A549 phospho-S6 cytoblot, 5 h, higher = more signal.
Assay [8] addresses NADPH oxidase 2 (Homo sapiens) (UniProt P04839). Briefly: NOX2-dependent H2O2 signal modulators, primary screen, NOX inhibitor project, cell-based, HEK293-NOX2, PMA-stimulated, Amplex Red fluorescence (AID 1159). Also: test concentration not given here. Particulars: 45 min, higher = more signal, called active from +8 up or from −8 down.
For assay [9], the target named is NADPH oxidase 4 (Homo sapiens) (UniProt Q9NPH5). Nature of the assay: NOX4-dependent H2O2 signal modulators, primary screen, NOX inhibitor project, cell-based, HEK293-NOX4, tetracycline-induced, Amplex Red fluorescence (AID 1160). Particulars: 45 min, higher = more signal, called active from +8 up or from −8 down.
NADPH oxidase 4 (Homo sapiens), sequence (Q9NPH5 whole entry, looked up): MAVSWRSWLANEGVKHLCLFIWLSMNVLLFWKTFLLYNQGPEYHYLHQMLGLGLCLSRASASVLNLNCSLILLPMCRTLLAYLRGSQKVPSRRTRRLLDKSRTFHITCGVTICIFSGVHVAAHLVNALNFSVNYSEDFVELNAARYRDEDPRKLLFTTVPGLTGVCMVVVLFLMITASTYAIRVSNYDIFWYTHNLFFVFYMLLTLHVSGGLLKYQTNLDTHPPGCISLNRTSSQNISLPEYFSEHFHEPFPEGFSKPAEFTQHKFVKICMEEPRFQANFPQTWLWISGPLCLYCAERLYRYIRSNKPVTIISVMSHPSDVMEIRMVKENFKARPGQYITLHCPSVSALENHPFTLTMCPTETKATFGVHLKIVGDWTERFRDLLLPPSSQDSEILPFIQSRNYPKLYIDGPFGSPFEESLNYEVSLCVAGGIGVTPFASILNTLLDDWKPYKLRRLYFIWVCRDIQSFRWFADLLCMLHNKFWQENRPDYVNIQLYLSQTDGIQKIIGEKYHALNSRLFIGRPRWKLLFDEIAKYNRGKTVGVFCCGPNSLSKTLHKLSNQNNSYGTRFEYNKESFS
The target in assay [10] is NADPH oxidase 5 (Homo sapiens) (UniProt Q96PH1). Briefly: NOX5-dependent H2O2 signal modulators, primary screen, NOX inhibitor project, cell-based, HEK293-NOX5, Amplex Red fluorescence (AID 1161). The conditions noted are these: HEK293-NOX5, ionomycin, 45 min, higher = more signal.
NADPH oxidase 5 (Homo sapiens), sequence (Q96PH1 whole entry, looked up): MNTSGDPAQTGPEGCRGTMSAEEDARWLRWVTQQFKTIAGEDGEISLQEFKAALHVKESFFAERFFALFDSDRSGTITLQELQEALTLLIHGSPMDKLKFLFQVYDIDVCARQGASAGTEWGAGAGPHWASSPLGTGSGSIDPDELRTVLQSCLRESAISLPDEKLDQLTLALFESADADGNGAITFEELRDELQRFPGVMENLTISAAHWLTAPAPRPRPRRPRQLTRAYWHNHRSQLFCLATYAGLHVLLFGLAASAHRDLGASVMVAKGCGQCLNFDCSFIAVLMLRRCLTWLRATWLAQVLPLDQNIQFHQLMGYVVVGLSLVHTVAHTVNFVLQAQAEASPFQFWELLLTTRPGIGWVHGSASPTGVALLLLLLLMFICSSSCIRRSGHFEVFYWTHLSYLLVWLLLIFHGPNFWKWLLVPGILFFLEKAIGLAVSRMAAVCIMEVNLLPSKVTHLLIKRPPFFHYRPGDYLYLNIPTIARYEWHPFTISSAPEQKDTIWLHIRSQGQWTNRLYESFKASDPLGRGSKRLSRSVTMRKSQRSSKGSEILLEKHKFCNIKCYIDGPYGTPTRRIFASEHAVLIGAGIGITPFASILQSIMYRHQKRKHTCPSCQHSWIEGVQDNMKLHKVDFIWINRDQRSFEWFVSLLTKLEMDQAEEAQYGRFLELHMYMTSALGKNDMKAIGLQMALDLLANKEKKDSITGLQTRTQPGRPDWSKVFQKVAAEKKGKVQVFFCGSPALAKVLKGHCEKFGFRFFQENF
Assay [11] in a line: A549 cell viability effects, profiling panel, calcein-AM fluorescence, 48 h, basal (AID 1162). Also: test concentration not given here. Particulars: higher = more signal.
Assay [12] is described as follows: adipocyte viability effects, profiling panel, cell-based, 3T3-L1 adipocytes, calcein-AM fluorescence, 48 h, basal (AID 1163). Also: test concentration not given here. The conditions noted are these: 3T3-L1 adipocytes viability, higher = more signal.
The nature of assay [13]: HepG2 cell viability effects, profiling panel, calcein-AM fluorescence, 48 h, basal (AID 1164). Also: test concentration not given here. Particulars: higher = more signal.
A short description of assay [14]: MM1S cell viability effects, profiling panel, calcein-AM fluorescence, 48 h, basal (AID 1165).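 Also: viability of MM1S multiple myeloma cells under basal unstimulated conditions; test concentration not given here.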 Particulars: higher = more signal.
Assay [15] is described as follows: basal RPMI8226 viability, no added stimulus, profiling panel, cell-based, calcein-AM fluorescence, 48 h, PK04 Diversity Set (AID 1166).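 Also: cells grown under basal conditions without added stimulus; test concentration not given here.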 Particulars: RPMI8226 myeloma viability, higher = more signal.
Assay [16] in a line: basal HepG2 mitochondrial membrane potential changes, profiling panel, cell-based, JC-1 fluorescence, 24 h, 100 nL compound (AID 1167). Also: test concentration not given here. The conditions noted are these: higher = more signal.
Assay [17] is described as follows: basal 3T3-L1 adipocyte mitochondrial potential changes, profiling panel, cell-based, JC-1 fluorescence, 3T3-L1 adipocytes, 24 h, 100 nL compound (AID 1168). Also: test concentration not given here. The conditions noted are these: JC-1 mitochondrial fluorescence, higher = more signal, called active from +8 up or from −8 down.
A short description of assay [18]: basal RPMI8226 mitochondrial membrane potential changes, profiling panel, cell-based, JC-1 fluorescence, 24 h, 100 nL compound (AID 1169). Also: test concentration not given here. Particulars: RPMI8226 myeloma, JC-1 mitochondrial potential fluorescence, higher = more signal.
Assay [19] in a line: basal MM1S mitochondrial membrane potential changes, profiling panel, cell-based, JC-1 fluorescence, 24 h, 100 nL compound (AID 1170). Also: test concentration not given here. The conditions noted are these: higher = more signal.
A short description of assay [20]: A549 lung cancer cell viability effects, profiling panel, resazurin fluorescence, 24 h, PK04 Diversity Set (AID 1171). Also: test concentration not given here. Particulars: higher = more signal, called active from +8 up or from −8 down. (In general: Alamar Blue is a resazurin reagent that responds to reducing activity.)

NADPH oxidase 2 (Homo sapiens), sequence (P04839 whole entry, looked up): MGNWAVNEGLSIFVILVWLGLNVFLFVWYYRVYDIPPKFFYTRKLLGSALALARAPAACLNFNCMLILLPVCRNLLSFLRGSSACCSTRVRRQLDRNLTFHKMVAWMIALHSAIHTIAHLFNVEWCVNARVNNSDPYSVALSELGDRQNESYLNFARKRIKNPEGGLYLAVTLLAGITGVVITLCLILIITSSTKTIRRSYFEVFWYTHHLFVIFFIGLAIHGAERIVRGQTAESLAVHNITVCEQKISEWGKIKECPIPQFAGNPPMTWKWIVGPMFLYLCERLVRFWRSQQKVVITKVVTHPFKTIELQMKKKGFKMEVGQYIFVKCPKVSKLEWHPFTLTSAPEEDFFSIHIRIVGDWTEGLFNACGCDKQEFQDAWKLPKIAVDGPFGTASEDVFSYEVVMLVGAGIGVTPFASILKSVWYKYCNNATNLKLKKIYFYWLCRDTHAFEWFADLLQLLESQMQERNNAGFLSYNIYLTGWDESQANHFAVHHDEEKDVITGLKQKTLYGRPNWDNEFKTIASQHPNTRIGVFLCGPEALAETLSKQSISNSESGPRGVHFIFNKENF

As for `COCCOC(=O)N1C(=O)[C@@]2(c3cc(C#CCCO)ccc31)[C@H](C(=O)N1CCN(c3ncccn3)CC1)[C@H]1C(=O)O[C@H](c3ccccc3)[C@H](c3ccccc3)N1[C@@H]2c1ccccc1OCCO`, the z-score is 1.21 (inactive) in [1]; 2.63 (inactive) in assay [3]; 1.14 (inactive) in [4]; 0.288 (inactive) in [5]; 0.761 (inactive) in assay [6]; 0.69 in assay [7]. For the same compound, the z-score was 1.45 (inactive) in assay [8]; 1.29 (inactive) in assay [9]; 0.437 in [10]; 0.703 in assay [11]; 0.701 in assay [12]; -0.51 in assay [13]. Further, the z-score in assay [14] is 0.135; in [15], -0.192; in assay [16] it was 0.107; in [17], 0.675 (inactive); in assay [18], -0.324; in [19], -1.15. Moreover, in assay [20], the z-score was 1.79 (inactive). In addition, the composite z-score in assay [2] turned out to be 0.157.
With `CCCCC=C[C@@H](NC(=O)Oc1cccc(C(F)(F)F)c1)c1ccccc1`, the z-score was -2.63 (inactive) in assay [1]; 2.41 (inactive) in [3]; 0.278 (inactive) in assay [4]; 0.247 (inactive) in [5]; -1.17 (inactive) in [6]; 1.31 in assay [7]. For the same compound, the z-score in [8] is -3.82 (inactive); in assay [9] it was -3.48 (inactive); in assay [10], -2.98; in assay [11], -1.12; in assay [12], 0.26; in assay [13], -0.568. The z-score in [14] was -1.8; in assay [15], -3.36; in assay [16], -1.63; in [17], -0.585 (inactive); in [18], -0.799; in [19] it was -1.1. Also, the z-score in [20] is -0.665 (inactive). The compound further returned a composite z-score in assay [2] of 1.29.
As to `CCCC[C@@H]1C[C@H]1[C@@H](NC(=O)c1ccco1)c1ccc(C(=O)OC)cc1`, the z-score was -2.59 (inactive) in assay [1]; 1.59 (inactive) in assay [3]; 0.501 (inactive) in assay [4]; 0.394 (inactive) in [5]; 0.323 (inactive) in assay [6]; -0.0467 in assay [7]. Also, the z-score was -1.55 (inactive) in assay [8]; -1.96 (inactive) in assay [9]; 1.82 in assay [10]; -1.06 in assay [11]; -1.16 in assay [12]; -0.998 in [13]. Besides, the z-score was -1.77 in assay [14]; -2.42 in assay [15]; -2.68 in assay [16]; -2.2 (inactive) in assay [17]; -0.705 in [18]; -1.19 in assay [19]. In [20], the z-score was -0.136 (inactive). Also, the composite z-score in assay [2] was -0.214.
For the compound `CC(C)C[C@@H]1NC(=O)[C@H]2C[C@@H](C(=O)NCCCCCCN(C)C)[C@@H](c3ccc(O)cc3)N2C1=O`, the z-score is -0.655 (inactive) in [1]; 0.977 (inactive) in assay [3]; -0.116 (inactive) in [4]; -0.0599 (inactive) in [5]; -0.288 (inactive) in assay [6]; -0.384 in [7]. For the same compound, the z-score in [8] was 0.193 (inactive); in assay [9], 0.268 (inactive); in assay [10], 0.0226; in assay [11], -1.06; in assay [12], -0.0009; in [13], -0.59. Also, the z-score in assay [14] was 0.235; in assay [15] it was -1.28; in [16], -0.438; in assay [17], 0.186 (inactive); in [18] it was 0.664; in assay [19], -0.601. For the same compound, in [20], the z-score was -0.743 (inactive). Moreover, in assay [2], the composite z-score is -0.0573.

The values above are taken from PubChem BioAssay.
